In PubChem BioAssay:
Where “and” joins values, the source holds several entries; their conditions need not be identical. Equal entries are not always repeated. Calls of active or inactive are those of the source.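 How the source made its calls, unless noted: active means mean z-score across replicates of 1.96 or higher in either the MELAS or the Rieske mutant cell line; inactive means the rest.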

How the values were obtained:
[1] = P. berghei load reduction in hepatocytes – cell-based, HepG2, luciferase luminescence, HepG2 viability, primary screen (AID 624349; in the data active means parasite load remaining mostly below about 12%, no sharp cut-off; inactive means mostly above about 10%;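 further: 100% = mean of DMSO negative control wells on the same plate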); settings: P. berghei liver stage in HepG2, luciferase luminescence, concentration not given here; parasite load remaining: stronger effect = lower value; viability: measured here: HepG2 viability without parasites
[2] = Wnt pathway potentiators raising nuclear beta-catenin – imaging, WNT3A-conditioned medium, mouse C2C12, NPC library, primary screen (AID 1117326; in the data active means nuclear beta-catenin stimulation mostly above about 4.2%, no sharp cut-off; inactive means mostly below about 10%; further: reference of the scale not given here); settings: stronger effect = higher value
[3] = stimulators of insulin release from INS-1E, primary screen, cell-based, 5 mM glucose, NPC library (AID 1117329;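 active means compound raises insulin release from rat beta cells at 5 mM glucose, no numeric limit stated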; further: reference of the scale not given here); settings: rat INS-1E insulin secretion, at 10 µM, stronger effect = higher value
[4] = growth inhibition of GSK3B-pretreated HCT116 cells – cell-based, CellTiter-Glo, 0.2 to 20 µM (AID 1117336;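 active means compounds lowering colon cancer cell viability after pretreatment blocking the GSK3B kinase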); settings: HCT116 viability after GSK3B inhibitor, at 20 µM, stronger effect = higher value
[5] = inhibition of endothelial tube formation, primary screen, imaging, VEGF stimulated, CD31 staining, tube area, NPC library (AID 1117340;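 active means compound that reduces growth-factor-driven endothelial tube area in a mixed cell culture, no cutoff stated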); settings: VEGF-stimulated ADSC/ECFC co-culture, at 10 µM, stronger effect = higher value
[6] = GLP1 release stimulators, primary, NCI-H716, NPC library (AID 1117341;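 active means compound raises GLP1 secretion from the human gut endocrine cells, with no numeric limit stated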; further: reference of the scale not given here); settings: NCI-H716 cells, at 10 µM, stronger effect = higher value
[7] = HCT116 colon cancer cell growth inhibition, primary screen, CellTiter-Glo luminescence, NPC library (AID 1117342;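 active means compounds that lower survival of HCT116 colon cancer cells in the luminescence readout, no numeric limit stated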); settings: at 20 µM (top of the series)
[8] = reduced SW480 viability measured with CellTiter-Glo, NPC library, primary (AID 1117343;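 active means compounds that lower viability of the colon cancer cells in the luminescence readout, with no numeric limit stated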); settings: CellTiter-Glo luminescence; at 20 µM (top of the series) unless noted
[9] = NPC library primary testing for decreased DLD-1 cell viability via CellTiter-Glo (AID 1117346;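 active means compounds that lower survival of DLD-1 colon cancer cells in the luminescence readout, no cutoff given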); settings: DLD-1 viability, CellTiter-Glo luminescence; at 20 µM (top of the series)
[10] = viability loss with induced miR-34 in A549 – imaging, A549 dox-inducible miR-34, nuclei and caspase counts, primary screen (AID 1347080;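 active means compounds whose cell count with miR-34 switched on is under 0.7 times the count with it off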); settings: A549 miR-34 inducible, Hoechst nuclei count, 48 h
[11] = MELAS cybrid and Rieske KO viability enhancers – cell-based, MELAS cybrids, Rieske KO mouse fibroblasts, CellTiter-Glo, primary screen (AID 1508586); settings: low glucose;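 further: z relative to plate mean and SD of compound and empty wells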
[12] = galactose survival enhancers in mitochondrial complex I cybrids – cell-based, galactose medium, ATP luminescence, primary screen (AID 1645843;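 active means z-score of at least 1.8 in each of two replicates, scored against plate mean and spread of sample wells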;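 further: positive z means more ATP and so rescue of galactose-driven cybrid death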); settings: complex I mutant cybrid cells, 72 h, stronger effect = higher value
[13] = target: NAD(+) hydrolase SARM1 (Homo sapiens) (UniProt Q6SZW1); test: blocking NAD cleavage by SARM1 SAM-TIR – cell lysate, NAD-Glo luminescence (AID 1508614;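 active means compound whose remaining NAD level is above about 45 nM, limit read from the data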); settings: SAM-TIR HEK293T lysate NADase, at 1 µM, stronger effect = higher value
[14] = stronger effect = lower value, cell number ratio, induced over uninduced
[15] = measured here: relative caspase fold change +Dox/-Dox
[16] = measured here: total cells with miR-34 induction, stronger effect = lower value
[17] = measured here: total cells without miR-34 induction
[18] = MELAS cybrid survival, CellTiter-Glo 48 h, stronger effect = higher value
[19] = Rieske KO mouse fibroblast survival, CellTiter-Glo 72 h

NAD(+) hydrolase SARM1 (Homo sapiens), sequence (Q6SZW1 whole entry, looked up): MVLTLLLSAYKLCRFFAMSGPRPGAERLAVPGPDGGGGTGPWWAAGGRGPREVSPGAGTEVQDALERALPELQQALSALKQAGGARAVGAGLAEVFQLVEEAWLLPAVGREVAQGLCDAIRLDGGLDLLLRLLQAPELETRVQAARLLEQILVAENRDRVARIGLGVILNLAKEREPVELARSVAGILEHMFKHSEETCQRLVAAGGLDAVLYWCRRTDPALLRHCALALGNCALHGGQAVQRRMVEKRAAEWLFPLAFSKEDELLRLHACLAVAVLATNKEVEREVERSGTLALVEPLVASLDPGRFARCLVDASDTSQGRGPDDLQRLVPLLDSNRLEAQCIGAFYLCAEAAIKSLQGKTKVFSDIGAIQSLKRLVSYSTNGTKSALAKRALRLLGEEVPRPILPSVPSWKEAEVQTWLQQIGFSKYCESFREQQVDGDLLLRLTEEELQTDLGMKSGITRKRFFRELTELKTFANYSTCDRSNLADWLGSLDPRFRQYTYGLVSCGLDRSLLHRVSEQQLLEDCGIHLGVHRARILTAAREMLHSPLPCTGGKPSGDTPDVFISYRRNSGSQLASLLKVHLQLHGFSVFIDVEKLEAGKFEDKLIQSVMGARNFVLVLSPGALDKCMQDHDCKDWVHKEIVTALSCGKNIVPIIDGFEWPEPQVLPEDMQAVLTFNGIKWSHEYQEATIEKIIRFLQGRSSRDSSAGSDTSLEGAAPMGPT

SMILES	parasite load remaining [1]	viability [1]	nuclear beta-catenin stimulation ([2]; at 10 µM)	nuclear beta-catenin stimulation ([2]; stimulation, at 2 µM) [%]	insulin secretion stimulation [3]	viability decrease [4]	tube area decrease [5]	GLP1 secretion stimulation [6]	inhibition of viability [7]	viability decrease (inhibition) [8]	viability decrease (inhibition) [9]	fold change [10, 14]	fold change [10, 15]	cell count [10, 16]	cell count [10, 17]	z-score [11, 18]	z-score [11, 19]	z-score [12]	remaining NAD [13]
O=c1[nH]c2ccccc2n1CCCN1CCN(C(c2ccccc2)c2ccccc2)CC1	29.6% (inactive)	106%	2.7% (inactive)	2	1.95% (inactive)	72% (active)	20.5% (inactive)	1.4% (inactive)	76.3% (active)	110% (active)	78.8% (active)	0.906 (inactive)	1.22	8130	8980	-0.355 (inactive)	-0.351	-1.56 (inactive)	
COc1ccc(C=CC(=O)Nc2ccccc2C(=O)O)cc1OC			-1.3% (inactive)	2.1	0.9% (inactive)	4.3% (inactive)	-1.3% (inactive)	-5.7% (inactive)	-5.8% (inactive)	4.8% (inactive)	-29.2% (inactive)	0.906 (inactive) and 0.975 (inactive)	1.48 and 0.856	9440 and 8000	10400 and 8210	-0.386 (inactive)	0.573	0.955 (inactive)	
CC1(C)[C@@H](OC(=O)CCC(=O)O)CC[C@]2(C)[C@H]3C(=O)C=C4[C@@H]5C[C@@](C)(C(=O)O)CC[C@]5(C)CC[C@@]4(C)[C@]3(C)CC[C@@H]12	77.3% (inactive)	94.7%	4.8% (inactive)	1.3	-1% (inactive)	50.3% (active)	15.3% (inactive)	2.7% (inactive)	43.6% (inactive)	15.1% (inactive)	35.6% (inactive)	0.87 (inactive)	1.72	9330	10700	0.704 (inactive)	0.0878		10 nM (inactive)
C=CCNC(N)=S			5.1% (inactive)	2.3	-0.8% (inactive)	-2.15% (inactive)	-31.3% (inactive)	-0.3% (inactive)	-19.1% (inactive)	23.8% (active)	-4.7% (inactive)	0.867 (inactive) and 0.831 (inactive)	1.24 and 0.686	7540 and 8140	8690 and 9790	-0.239 (inactive)	-0.148		10 nM (inactive)
C#C[C@]1(OC(C)=O)CC[C@H]2[C@@H]3CCC4=C[C@@H](OC(C)=O)CC[C@@H]4[C@H]3CC[C@@]21C	82.1% (inactive)	93.8%	4.6% (inactive)	2.1	0.1% (inactive)	-55.2% (inactive)	-2.9% (inactive)	-2.3% (inactive)	45% (inactive)	80.6% (active)	64.6% (active)	0.877 (inactive)	1.09	9000	10300	-0.135 (inactive)	0.556		10 nM (inactive)
CN(C)CCN1C(=O)c2ccccc2N(C)c2ccccc21	18.6% (inactive)	64.5%	0.8% (inactive)	-0.9	14.4% (inactive)	8.2% (inactive)	11.6% (inactive)	4% (inactive)	0.3% (inactive)	35.8% (inactive)	-35.8% (inactive)	0.889 (inactive)	1.32	10000	11300	0.44 (inactive) and -0.381 (inactive)	0.025 and -0.152	0.475 (inactive)	
O=C(O)COC(=O)Cc1ccccc1Nc1c(Cl)cccc1Cl	25.9% (inactive) and 102% (inactive) and 21.3% (inactive)	47% and 92.7% and 77%	1.1% (inactive)	-1	3.2% (inactive)	30.7% (inactive)	-0.5% (inactive)	1% (inactive)	26% (inactive)	83.7% (active)	20.5% (inactive)	0.899 (inactive) and 0.88 (inactive)	1.19 and 1.2	8790 and 10000	9770 and 11400	-0.0312 (inactive) and 0.298 (inactive)	-0.0287 and -0.406	0.67 (inactive)	10 nM (inactive)
C=C1C[C@H]2[C@@H]3C=C(C)C4=CC(=O)CC[C@]4(C)[C@H]3CC[C@]2(C)[C@@]1(OC(C)=O)C(C)=O	14.5% (inactive)	66%	-0.2% (inactive)	0.8	0.5% (inactive)	37.4% (inactive)	-17.7% (inactive)	-1.4% (inactive)	62% (active)	61.1% (active)	53.6% (active)	0.868 (inactive)	1.42	5790	6660	0.533 (inactive) and 0.334 (inactive)	0.392 and 1.14	-0.29 (inactive)	15 nM (inactive)
COc1cc(C)c(C=CC(C)=CC=CC(C)=CC(=O)O)c(C)c1C			1% (inactive)	1.9	2.8% (inactive)	61.5% (active)	45.4% (active)	-3.9% (inactive)	52.1% (active)	70.9% (active)	78.6% (active)	0.847 (inactive)	1.06	6840	8080	-0.108 (inactive)	0.793		
CCN(CC)C(=O)/C(C#N)=C/c1cc(O)c(O)c([N+](=O)[O-])c1	40.1% (inactive)	102%	-0.4% (inactive)	1.2	1.5% (inactive)	36% (inactive)	61.4% (active)	0% (inactive)	29.2% (inactive)	92.4% (active)	35.8% (inactive)	0.873 (inactive)	0.914	10100	11500	-0.387 (inactive) and -1.06 (inactive)	-0.365 and -0.513	0.125 (inactive)	10 nM (inactive)
CC(=O)[C@H]1CC[C@H]2[C@@H]3C=CC4=CC(=O)CC[C@@]4(C)[C@@H]3CC[C@]12C	84.3% (inactive)	94.2%	4.5% (inactive)	1.5	-1.8% (inactive)	6.3% (inactive)	4.8% (inactive)	3.1% (inactive)	14.9% (inactive)	64.2% (active)	5.4% (inactive)	0.855 (inactive)	1.43	8320	9730	0.367 (inactive)	0.105		10 nM (inactive)
CCOc1ccccc1OCCN[C@H](C)Cc1ccc(OC)c(S(N)(=O)=O)c1	30.6% (inactive)	71%	0.2% (inactive)	3	1.6% (inactive)	4.2% (inactive)	-2.4% (inactive)	2.3% (inactive)	4.1% (inactive)	6.6% (inactive)	5.8% (inactive)	0.868 (inactive)	1.51	9140	10500	-0.622 (inactive)	-1.24	-0.32 (inactive)	10 nM (inactive)
COC(=O)C(c1ccccc1Cl)N1CCc2sccc2C1 (stereo not drawn)			0.3% (inactive)	-0.7	1.9% (inactive)	30.5% (inactive)	1.2% (inactive)	3.9% (inactive)	52.7% (active)	18.6% (inactive)	48.7% (inactive)	0.927 (inactive)	0.912	7680	8290	-0.416 (inactive)	0.984		
CC(C)(C)NC[C@H](O)COc1cccc2c1CCCC2=O	68.1% (inactive)	89.1%	0% (inactive)	0.3	3.7% (inactive)	17.1% (inactive)	1% (inactive)	8.6% (inactive)	13.8% (inactive)	-11.3% (inactive)	2.7% (inactive)	0.883 (inactive)	1.03	9340	10600	0.581 (inactive)	0.045		10 nM (inactive)
Cc1ccc(Nc2c(F)cccc2Cl)c(CC(=O)O)c1			1% (inactive)	3.4	-0.3% (inactive)	0.4% (inactive)	-20.6% (active)	3.1% (inactive)	-25.8% (inactive)	-2.2% (inactive)	-9.1% (inactive)	0.931 (inactive)	0.932 and 0.672	8200 and 8630	8810 and 9270	-0.194 (inactive)	0.00857		10 nM (inactive)
CCOC(=O)/C=C(C)/C=C/C=C(C)/C=C/c1c(C)cc(OC)c(C)c1C	13.4% (inactive)	74%	-2.1% (inactive)	-0.4	2.6% (inactive)	62.2% (active)	3.9% (inactive)	-2.9% (inactive)	59.4% (active)	60.3% (active)	25.3% (inactive)	0.857 (inactive)	1	9250	10800	0.196 (inactive) and -0.0105 (inactive)	0.164 and -0.496	-1.38 (inactive)	
CC[C@H](c1ccc(O)cc1)[C@@H](CC)c1ccc(O)cc1	16.7% (inactive)	82%	11.6% (inactive)	2.5	1.4% (inactive)	89.6% (active)	20.9% (inactive)	40% (active)	97% (active)	118% (active)	101% (active)	0.78 (inactive)	0.948	7720	9900	-1.4 (inactive)	-0.231	-0.325 (inactive)	10 nM (inactive)
CCN[C@H]1CN(CCCOC)S(=O)(=O)c2sc(S(N)(=O)=O)cc21	113% (inactive) and 65.9% (inactive)	109% and 72.4%	1.3% (inactive)	1.1	3.9% (inactive)	-7.1% (inactive)	-15% (inactive)	0.6% (inactive)	6.4% (inactive)	7.5% (inactive)	14.9% (inactive)	0.831 (inactive)	1.12	8040	9670	0.333 (inactive)	0.0327		10 nM (inactive)
O=c1[nH]c(=O)c2[nH]c(=O)[nH]c2[nH]1			-2.4% (inactive)	-1.6	-0.2% (inactive)	-5.9% (inactive)	8.1% (inactive)	-2.2% (inactive)	-5.8% (inactive)	-9.2% (inactive)	9.1% (inactive)	0.877 (inactive)	0.666	8320	9490	0.618 (inactive)	0.253	0.705 (inactive)	
